Hit rate of the full screen: of about 360,000 compounds, about 4,600 (1.3%) were called active.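 The calls were made as follows: active = percent inhibition above its own plate's cutoff, namely the mean of that plate's compound wells plus 3 SD; inactive = the rest.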 For the sample, actives were picked, then their nearest neighbours and some compounds at random.

For the experiment, the target named is Muscarinic acetylcholine receptor M1 (Homo sapiens) (UniProt P11229). Kind of experiment: human M1 muscarinic receptor antagonists, primary screen, CHO-K1 cells, Fluo-8 calcium fluorescence, 1536-well (AID 588852).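 Also: peak over basal fluorescence ratio during 140 s after agonist addition; 0% = ACh EC80 plus DMSO and 100% = DMSO alone without agonist.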 Conditions: CHO-K1 hM1, Fluo-8 calcium fluorescence, ACh EC80 antagonist; at 3 µM; active compounds read high.
Sequence of Muscarinic acetylcholine receptor M1 (Homo sapiens) (P11229 whole entry, looked up): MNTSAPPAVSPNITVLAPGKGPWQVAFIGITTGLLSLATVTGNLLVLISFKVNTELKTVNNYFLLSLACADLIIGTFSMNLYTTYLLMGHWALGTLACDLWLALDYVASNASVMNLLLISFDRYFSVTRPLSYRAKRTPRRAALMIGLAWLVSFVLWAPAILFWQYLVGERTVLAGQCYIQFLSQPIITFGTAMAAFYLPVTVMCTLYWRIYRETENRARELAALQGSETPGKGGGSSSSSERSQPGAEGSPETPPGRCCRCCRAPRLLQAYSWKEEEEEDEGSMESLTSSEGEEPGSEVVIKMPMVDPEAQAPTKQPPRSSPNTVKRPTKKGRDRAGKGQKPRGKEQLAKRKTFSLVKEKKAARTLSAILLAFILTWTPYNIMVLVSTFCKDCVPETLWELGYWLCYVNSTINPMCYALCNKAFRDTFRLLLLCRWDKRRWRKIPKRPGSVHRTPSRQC
In the case of `CCOc1ccc(CN(Cc2ccco2)C(c2cccs2)c2nnnn2C(C)(C)C)cc1` (stereo not given), the inhibition was 18.8% (inactive). For `COc1ccccc1OCC(=O)Nc1c2c(nn1-c1ccc(F)cc1)CS(=O)(=O)C2`, the inhibition is -12.4% (inactive). As for `C[C@@H]1CN([C@H](C)CO)C(=O)CCCn2nncc2CO[C@@H]1CN(C)S(=O)(=O)c1cccc(C#N)c1`, the inhibition was -0.77% (inactive). As for `O=C(Nc1cccc(Cl)c1)c1cc([N+](=O)[O-])ccc1N1CCN(CCO)CC1`, the figure is -7.1% (inactive); as for `Cn1cnnc1Sc1ccc(CN2CCN(C3CCCC3)C(CCO)C2)o1` (stereo not given), 25.2% (active). `Cc1cc2nc(-c3ccc(Cl)cc3)c(Cc3cccc(F)c3)n2c(C)c1Br`: the inhibition was 0.42% (inactive). On to `CCCCNC(=O)CSc1nc2ccc(NC(=O)CSc3nnc(N)s3)cc2s1`, for which the inhibition is -9.73% (inactive). For the compound `CCCCN1C(N)=NC[C@@H]1Cc1ccccc1`, the inhibition is -1.32% (inactive). With `C=CCSc1nsc(NC(=O)Nc2cccc(C(C)=O)c2)n1`, the inhibition was 38.7% (active). The result for `CCc1cccc(NC(=O)COC(=O)C2CCN(c3ccc(C(F)(F)F)cn3)CC2)c1` reads 2.01% (inactive). The result for `COc1cccc(CNC(C)C(=O)Nc2ccc(S(=O)(=O)N3CCCC3)cc2)c1` (stereo not given) reads 39.5% (active).

As to `COc1cccc(OC)c1C(=O)N1CCN(Cc2ccccc2F)CC1`, the inhibition was -1.36% (inactive). `CCn1ccnc1CNC(=O)CC1C(=O)NCCN1CCCc1ccccc1` (stereo not given): the inhibition is -10.2% (inactive).

Take `O=[N+]([O-])c1ccc(CN2CC(N3CC=CC3)CS2(=O)=O)cc1` (stereo not given): the inhibition is 7.78% (inactive).

On to `CC(CCc1ccccc1)NC(=O)c1cnc(Cl)c(Cl)c1` (stereo not given), for which the inhibition was 2.23% (inactive). As for `O=C(Cn1cc(C(F)(F)F)ccc1=O)Nc1ccc2c(c1)OCCO2`, the inhibition is -0.29% (inactive).

In the case of `O=C(N/N=C/c1ccc(OCC2COCCO2)cc1)c1ccc(Br)cc1` (stereo not given), the inhibition was -0.51% (inactive).

As to `CN(CC#CCC(c1ccccc1)c1ccccc1)C(C)(C)C`, the inhibition was 94.5% (active). On to `COc1ccc(-c2csc3ncnc(N4CCN(S(=O)(=O)c5ccccc5C#N)CC4)c23)cc1`, for which the inhibition is -2.61% (inactive). As to `COc1ccc(NC(=O)C2(C)Cc3c(-c4cccc(NC(C)=O)c4)ccnc3O2)cc1` (stereo not given), the inhibition was -7.09% (inactive).

One may read the inhibition as the change of the read-out against control, counted positive when it falls.

These data come from PubChem BioAssay AID588852 (The Scripps Research Institute Molecular Screening Center, 2011).
